High-throughput results (PubChem)
Rows were chosen to be rich in hits. Some 2.3% of all compounds tested hit in one or more screens of this group.
CHRM1 PAM: potentiates human M1 receptor response to acetylcholine. CHO-K1 hM1, Fluo-8 calcium fluorescence, ACh EC20; 0% = ACh EC20, 100% = maximal ACh. activation, % at 3 µM. P11229. 360,000 tested, 0.088% active; in the data active = activation above about 19%, passing the limit was not always enough
Target sequence (P11229 whole entry, looked up): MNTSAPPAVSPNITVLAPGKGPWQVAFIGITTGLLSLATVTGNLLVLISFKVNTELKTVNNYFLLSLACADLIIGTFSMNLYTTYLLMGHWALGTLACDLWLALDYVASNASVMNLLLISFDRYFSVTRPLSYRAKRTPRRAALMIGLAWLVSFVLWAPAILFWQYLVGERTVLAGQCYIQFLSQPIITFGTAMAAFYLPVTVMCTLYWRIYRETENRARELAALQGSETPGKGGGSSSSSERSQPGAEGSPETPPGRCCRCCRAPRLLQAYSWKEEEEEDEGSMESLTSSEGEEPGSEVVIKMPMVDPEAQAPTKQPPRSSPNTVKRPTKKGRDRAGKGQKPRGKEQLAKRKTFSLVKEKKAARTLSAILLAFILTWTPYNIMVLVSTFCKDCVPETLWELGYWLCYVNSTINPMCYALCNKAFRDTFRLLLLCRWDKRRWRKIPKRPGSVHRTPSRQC
CHRM1 antagonist: blocks human M1 muscarinic receptor; CHO-K1 hM1, Fluo-8 calcium fluorescence, ACh EC80 antagonist; inhibition, % at 3 µM; 360,000 tested, 1.3% active; AID 588852;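 active = percent inhibition above its own plate's cutoff, namely the mean of that plate's compound wells plus 3 SD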;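 also: peak over basal fluorescence ratio during 140 s after agonist addition; 0% = ACh EC80 plus DMSO and 100% = DMSO alone without agonist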
CHO-K1 Ca ag: counter-screen for M1 agonists: effect in parental CHO-K1 cells; Fluo-8 calcium fluorescence; scaled to maximal ATP response, vehicle zero; activation, % at 3 µM; 360,000 tested, 0.48% active; in the data active = activation above about 15%;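 also: untransfected CHO-K1 host cells lacking M1 receptor as counterscreen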
CHO-K1 Ca PAM: counter-screen for M1 PAMs: effect in parental CHO-K1 cells; ATP EC20, Fluo-8 calcium fluorescence; 0% at ATP EC20, 100% at ATP max; activation, % at 3 µM; 360,000 tested, 0.02% active; AID 602247;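 active = activation above the run cutoff, the mean activation of all test compounds plus 3 SD, cut at about 40% in these data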;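 also: peak over basal fluorescence ratio in a 140 s read after ATP addition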
CHO-K1 Ca antag: counter-screen for M1 antagonists: effect in parental CHO-K1 cells; ATP-induced calcium, Fluo-8 fluorescence; inhibition, % at 3 µM; 360,000 tested, 0.6% active; AID 602250;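 active = inhibition above a per-plate cutoff, the plate's mean sample inhibition plus 3 SD, cut at about 24% in these data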;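 also: 0% = DMSO plus EC80 ATP and 100% = DMSO alone without ATP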
CHRM1 agonist: activates human CHRM1 receptor | P11229 | CHO-K1 hM1, Fluo-8 calcium fluorescence, agonist mode; 0% DMSO, 100% acetylcholine EC100 | activation, % at 3 µM | 360,000 tested, 0.33% active;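 active = activation above the run's mean compound activation plus 3 SD, cut at about 16% in these data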;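 also: peak over basal fluorescence ratio within a 140 s kinetic read after compound addition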
An asterisk follows results filed as active; x = no result given.

SMILES	CHRM1 PAM	CHRM1 antagonist	CHO-K1 Ca ag	CHO-K1 Ca PAM	CHO-K1 Ca antag	CHRM1 agonist
COc1ccccc1C1OCC(C)([N+](=O)[O-])CO1 (stereo unspecified)	2.9	-5.7	1.1	17.1	-9.9	-0.3
Nc1ccc2c3c(cccc13)-c1ccccc1-2	-13.8	42.4*	35.4*	-12.4	37.5*	36.8*
Cc1ncc(CN2CCCCC2C(=O)Nc2ccc(Oc3ccccc3)nc2)cn1 (stereo unspecified)	-5.1	9.6	0.2	-21.8	6.6	-5.5
O=S1(=O)CC(N2CCCCC2)CN1C1CCCCC1 (stereo unspecified)	9.0	-7.4	0.3	17.3	1.7	-6.1
COc1ccc2[nH]c3c(NCCCOC(C)C)ncnc3c2c1	-13.2	11.0	1.9	-0.6	-6.5	-8.0
O=C(Nc1nnc(SCc2ccccn2)s1)C1CC(=O)N(c2ccc(F)cc2)C1 (stereo unspecified)	0.8	24.9*	0.5	-26.6	3.1	-2.4
O=C(Cn1cnc2c(NCc3ccccc3)ncnc21)NCc1ccccc1	9.7	-15.5	0.5	7.2	-0.4	0.8
COc1ccc(Cc2c(C(C)(C)C)nc3cc(C)c(Br)c(C)n23)c(C)c1	x	x	0.2	21.2	-11.7	x
CCOC(=O)C1(C)CCCN1C(=O)c1cc(F)ccc1C (stereo unspecified)	6.7	-5.6	0.1	0.4	3.6	-0.8
O=C(COC(=O)/C=C/c1cccc(F)c1)Nc1ccc(Cl)cn1	3.3	-3.1	0.4	11.2	-14.6	-5.2
O=C1/C(=C/c2cccnc2)Sc2ccccc21	24.6*	-4.1	0.6	21.0	-8.4	9.1
O=C(NCCCSc1ccccc1)c1cc(Br)ccc1O	-11.8	30.8*	10.7	-1.6	16.5	1.9
OC1(c2ccc(Cl)cc2)CCN(Cc2c[nH]c3ccccc23)CC1	-9.6	-16.9	2.9	13.3	-4.7	22.3*
CCN1CCN(CCNC(=O)c2ccc3nc(-c4cccc(C)c4)c(-c4cccc(C)c4)nc3c2)CC1	-25.0	82.9*	2.1	9.5	-12.1	-5.0
CC1(C)N=C(SCC(=O)Nc2ccc(Cl)cc2Cl)C(c2ccccc2)=N1	0.2	-3.8	0.3	2.9	-5.6	-2.5
CCOC(=O)N1CCN(CC(=O)Nc2nccs2)CC1	-1.9	-3.2	-0.3	-1.2	8.3	-2.7
COc1cc(C(=O)N2CCCC(c3cc(C(=O)NCc4ccc(F)cc4)no3)C2)cc(OC)c1C (stereo unspecified)	2.6	-16.8	1.1	18.0	-13.2	-4.9
Cc1ccc(CNC(=O)C2(C)CCN2C(=O)Cc2ccc(-c3ccccc3)cc2)cc1 (stereo unspecified)	-5.4	-0.2	7.0	12.4	2.3	6.4
COc1ccc(Nc2c(C3CC3)nc3nc(C)cc(C)n23)cc1	x	x	-0.3	26.5	-17.8	x
Cc1ccc(N=C2SC(C(=O)NCCc3ccccc3)CC(=O)N2C)cc1C (stereo unspecified)	-17.4	13.8	1.9	16.7	-9.3	-7.2
CCc1nc2ccc(C(=O)NCCCn3ccnc3)cn2c1N(C)CCCc1ccccc1	-25.9	43.6*	2.5	15.2	-0.8	-7.3
CCOC(=O)C1CCN(C(=O)CCNS(=O)(=O)c2ccc3c(c2)CCN3C(=O)CC)CC1	1.2	0.9	-0.1	-17.4	58.1*	-2.2
O=C(N/N=C/c1ccc(F)cc1)c1sccc1OCc1ccc(F)cc1	7.2	-13.2	2.6	44.5*	-19.2	1.8
O=C(CCn1c(=O)oc2ccccc21)NCc1ccc2c(c1)OCO2	8.3	-18.1	0.4	23.4	-8.2	-8.6
S=c1nc(-c2cc(Cl)ccc2Cl)[nH][nH]1	15.2	0.9	-0.3	-14.4	26.2*	5.6
CCCCCc1c(-c2ccc(F)cc2F)ncn1CCc1ccccc1OC	x	x	2.4	23.9	-12.0	x
